SMILES strings stand for the structures. Several values for one entry are separate records, joined by “and”; a condition that tells them apart may be missing. Identical values can stand only once. Records with an inconclusive call do not appear. Some compounds were tested as several samples or in several runs, with calls that do not always agree. Activity calls are given as the source filed them. Unless noted, the call rests on the fitted dose curve; in most records, active means well fitted curve in the direction sought with a large enough effect in the repeat runs; inconclusive means weak or mixed curves; inactive means no such curve, though single readings can be large; an effect the other way counts as inactive or inconclusive.

Assay [1] in a line: qHTS assay to identify small molecule antagonists of the sonic hedgehog signaling (Shh) pathway (AID 1259369; calls by dose curve; further: nearly all actives have a fitted effect of over 45% in size; further: potency means the concentration at half of the fitted maximal effect). In a few lines: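 Gli1 transcriptional reporter (firefly Luc) in NIH/3T3 background, conditioned-medium activated. 24hr exposure, luminescence endpoint.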
Assay [2] in a line: qHTS assay to identify small molecule agonists of the androgen receptor (AR) signaling pathway in the presence of an antagonist - cell viability counter screen (AID 1259379).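 Further: MDA-kb2 human breast cancer cells carrying an MMTV luciferase reporter; series mostly up to about 92 µM; nearly all actives have a fitted effect of over 25% in size.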 In a few lines:
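Counter screen for cell viability run in parallel with the AR agonist-mode luciferase assay. MDA-kb2 cells were co-treated with nilutamide (3.0uM final) and compounds, then incubated 16 hr at 37C, and CellTiter-Fluor fluorescence was measured.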

Assay [3] can be described thus: qHTS assay to identify small molecule agonists of the estrogen receptor beta (ER-beta) signaling pathway - cell viability counter screen (AID 1259380). Further: nearly all actives have a fitted effect of over 30% in size. In a few lines:
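In this qHTS counter screen, HEK293T cells carrying an ER-beta/UAS beta-lactamase reporter, grown in 2% charcoal-stripped FBS, received compound for 16 hr; ATP-based CellTiter-Glo luminescence was then read after 30 min at room temperature.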

Assay [4] in a line: qHTS assay to identify small molecule antagonists of the estrogen receptor beta (ER-beta) signaling pathway - cell viability counter screen (AID 1259382).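 Further: HEK293T cells carrying ER-beta-UAS-bla reporter stimulated with estradiol; series mostly up to about 92 µM; nearly all actives have a fitted effect of over 55% in size.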 The method, boiled down: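 HEK293T ER-beta-UAS-bla, 2% charcoal-stripped FBS; compounds + 1nM E2 16 hr 37C; CellTiter-Glo luminescence, 30 min RT.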
Assay [5] deals with Estrogen receptor (Homo sapiens) (UniProt P03372). The assay can be described thus: qHTS assay to identify small molecule agonists of the estrogen receptor alpha (ER-alpha) signaling pathway in the presence of an antagonist (AID 1259383; calls by dose curve; further: top concentration of the series differs between compounds; nearly all actives have a fitted effect of over 15% in size). The method, boiled down: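 ER-alpha agonism measured under antagonist challenge: 10.0nM ICI-182,780 (final) plus compound, 15 concentrations, 22hr, VM7Luc4E2 ERE-luciferase cells. Read by luminescence.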

The nature of assay [6]: qHTS assay to identify small molecule agonists or antagonists of the thyroid stimulating hormone receptor (TSHR) signaling pathway - wild type cell line counter screen (AID 1259384; calls by dose curve). In a few lines: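 Counter screen in untransfected Hek293: compounds (15-point titration, triplicate) plus phosphodiesterase inhibitor Ro20-1724 added after 18 h plating; 30 min RT. Intracellular cAMP via competitive d2/cryptate immunoassay, 1 h incubation.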

For assay [7], the target named is Thyrotropin receptor (Homo sapiens) (UniProt P16473). The assay can be described thus: qHTS assay to identify small molecule antagonists of the thyroid stimulating hormone receptor (TSHR) signaling pathway (AID 1259385; calls by dose curve; further: nearly all actives have a fitted effect of over 20% in size). The method, boiled down: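 Antagonist mode: compound-treated TSHR-expressing HEK293 cells were stimulated with 1.5 ng/mL TSH (final) in presence of Ro20-1724 for 30 min at RT. HTRF cAMP detection after 1 h; each compound tested at 15 concentrations, triplicate.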

The nature of assay [8]: qHTS assay to identify small molecule agonists of the estrogen receptor alpha (ER-alpha) signaling pathway in the presence of an antagonist - cell viability counter screen (AID 1259386).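 Further: series mostly up to about 92 µM; cells exposed to compounds for 22 h at 37 °C before the viability read; nearly all actives have a fitted effect of over 30% in size.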 In a few lines:
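Steps: 5-day stripped-FBS culture; seed and incubate 24hr; add ICI-182,780 (10.0nM final); pin 15-point compound titration; incubate 22hr at 37C; add CellTiter-Fluor at 21hr; read fluorescence.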

The target in assay [9] is Progesterone receptor (Homo sapiens) (UniProt P06401). The assay can be described thus: qHTS assay to identify small molecule antagonists of the progesterone receptor (PR) signaling pathway (AID 1346795; active means well fitted inhibition curve with a large enough effect in the signal ratio in the repeat runs, not every such curve was filed as active; the % refers to the signal ratio). In a few lines: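 Screening used a GripTite HEK293T line with PR-responsive UAS-beta-lactamase. Cells were challenged with compound in the presence of 1 nM R5020 final for 16 hr at 37C; B/G FRET substrate, 2 hr room temperature, fluorescence.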

Assay [10] can be described thus: qHTS assay to identify small molecule antagonists of the progesterone receptor (PR) signaling pathway - cell viability counter screen (AID 1346798). Further: series mostly up to about 92 µM; nearly all actives have a fitted effect of over 50% in size. In a few lines: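 Measures cytotoxicity in parallel with the PR antagonist reporter read: HEK293T PR-UAS-bla cells get compound and R5020 for 16 hr, and remaining viable cells are quantified by CellTiter-Glo luminescence.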

A short description of assay [11]: qHTS assay to identify small molecule agonists of the progesterone receptor (PR) signaling pathway - cell viability counter screen (AID 1346799; calls by dose curve; further: nearly all actives have a fitted effect of over 45% in size). In a few lines:
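Using the same plates as the PR reporter screen, HEK293T PR-UAS-bla cells received compounds for 16 hr at 37C and were then lysed with CellTiter-Glo; luminescence was read 30 min later at room temperature.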

Assay [12] can be described thus: qHTS assay to identify small molecule antagonists of the TGF-beta/Smad signaling pathway - cell viability counter screen (AID 1346824). Further: nearly all actives have a fitted effect of over 50% in size. In a few lines: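 Cytotoxicity counter-screen run in the same wells as the beta-lactamase Smad reporter read: CellTiter-Glo luminescence after 30 min at room temperature. HEK 293T SBE-bla cells had 5 hr compound exposure at 37 C with TGF-beta1 (0.25 ng/mL stock).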

A short description of assay [13]: qHTS assay to identify small molecule agonists of the TGF-beta/Smad signaling pathway - cell viability counter screen (AID 1346829). Further: top concentration of the series differs between compounds; nearly all actives have a fitted effect of over 45% in size. In a few lines:
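CellTiter-Glo luminescence readout; SBE-bla HEK 293T cells, overnight plating, compound 5 hr at 37 C/5% CO2, then bla substrate 2 hr RT, then CellTiter-Glo 30 min RT.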

Assay [14] is described as follows: qHTS assay to identify small molecule agonists of the TGF-beta/Smad signaling pathway (AID 1346859; active means well fitted activation curve with a large enough effect in the signal ratio in the repeat runs, not every such curve was filed as active; the % refers to the signal ratio; further: series mostly up to about 77 µM). In a few lines: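 Beta-lactamase reporter activity downstream of Smad binding elements was measured in stably transfected HEK 293T cells; compounds were incubated for 5 hr, substrate for 2 hr at room temperature.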
Assay [15] has as its target Progesterone receptor (Homo sapiens) (UniProt P06401). The assay can be described thus: qHTS assay to identify small molecule agonists of the progesterone receptor (PR) signaling pathway (AID 1346784; calls by dose curve; further: nearly all actives have a fitted effect of over 30% in size). The method, boiled down: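 Seed PR-UAS-bla HEK 293T cells (2% charcoal-stripped FBS), incubate 6 hr at 37C; add compounds in DMSO, 16 hr at 37C; add LiveBLAzer B/G substrate, 2 hr RT; read fluorescence intensity.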

Assay [16] concerns the target Thyrotropin-releasing hormone receptor (Homo sapiens) (UniProt P34981). The assay can be described thus: qHTS assay to identify small molecule antagonists of the thyrotropin-releasing hormone receptor (TRHR) signaling pathway (AID 1346877; active means well fitted inhibition curve with a large enough effect in the repeat runs, not every such curve was filed as active; further: series mostly up to about 51 µM). The method, boiled down:
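Human TRHR in HEK293 cells; inhibition of the intracellular calcium rise triggered by 1 nM TRH was followed by fluorescence over 3 min. Compounds were run at 15 concentrations, three replicates each.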

Assay [17] has the same target. The assay is described as follows: qHTS assay to identify small molecule agonists of the thyrotropin-releasing hormone receptor (TRHR) signaling pathway (AID 1346891; calls by dose curve;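 further: HEK293 cells expressing TRHR with calcium dye readout; series mostly up to about 58 µM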). In a few lines: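 Overnight-plated (18 h, 37 °C, 5% CO2) TRHR-Hek293 cells; 2 h calcium dye at 37 °C; compound in DMSO; 3-min kinetic fluorescence read.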
For assay [18], the target named is Estrogen receptor beta (Homo sapiens) (UniProt Q92731). The assay is described as follows: qHTS assay to identify small molecule antagonists of the estrogen receptor beta (ER-beta) signaling pathway (AID 1259378; active means well fitted inhibition curve with a large enough effect in the signal ratio in the repeat runs, not every such curve was filed as active; the % refers to the signal ratio). In a few lines:
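Antagonist mode: compounds added to beta-lactamase reporter HEK293T ER-beta-UAS cells stimulated with E2 (1nM final), 16 hr at 37C. LiveBLAzer B/G FRET substrate, 2 hours room temperature, fluorescence read-out.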

The target in assay [19] is Androgen receptor (Homo sapiens) (UniProt P10275). The assay is described as follows: qHTS assay to identify small molecule agonists of the androgen receptor (AR) signaling pathway in the presence of an antagonist (AID 1259381; calls by dose curve; further: nearly all actives have a fitted effect of over 15% in size; further: potency means the concentration at half of the fitted maximal effect). The method, boiled down:
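AR antagonist background: nilutamide 3.0uM final. Cell line: MDA-kb2, MMTV-driven luciferase, responsive to both AR and GR. Exposure 16hr, 37C, no CO2; ONE-Glo luminescence.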

Thyrotropin receptor (Homo sapiens), sequence (P16473 whole entry, looked up): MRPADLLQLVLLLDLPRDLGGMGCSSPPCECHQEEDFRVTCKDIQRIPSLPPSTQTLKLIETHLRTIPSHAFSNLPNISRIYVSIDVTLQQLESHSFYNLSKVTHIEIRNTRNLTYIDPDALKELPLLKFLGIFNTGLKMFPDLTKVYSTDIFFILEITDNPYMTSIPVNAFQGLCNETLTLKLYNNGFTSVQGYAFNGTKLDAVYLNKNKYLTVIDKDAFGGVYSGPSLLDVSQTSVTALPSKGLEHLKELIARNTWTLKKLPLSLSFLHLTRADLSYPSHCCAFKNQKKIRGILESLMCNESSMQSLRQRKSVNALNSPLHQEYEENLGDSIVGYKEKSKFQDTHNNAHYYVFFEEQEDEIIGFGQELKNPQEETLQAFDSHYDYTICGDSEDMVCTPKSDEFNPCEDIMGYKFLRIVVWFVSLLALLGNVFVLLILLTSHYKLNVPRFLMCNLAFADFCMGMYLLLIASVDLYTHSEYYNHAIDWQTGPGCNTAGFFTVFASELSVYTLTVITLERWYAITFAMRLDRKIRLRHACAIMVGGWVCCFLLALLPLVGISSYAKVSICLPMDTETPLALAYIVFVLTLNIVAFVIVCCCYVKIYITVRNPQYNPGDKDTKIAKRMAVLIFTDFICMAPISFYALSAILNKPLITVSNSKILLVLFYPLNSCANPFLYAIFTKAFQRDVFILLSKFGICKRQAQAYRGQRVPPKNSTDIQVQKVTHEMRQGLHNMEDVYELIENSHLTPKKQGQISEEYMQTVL
Progesterone receptor (Homo sapiens), sequence (P06401 whole entry, looked up): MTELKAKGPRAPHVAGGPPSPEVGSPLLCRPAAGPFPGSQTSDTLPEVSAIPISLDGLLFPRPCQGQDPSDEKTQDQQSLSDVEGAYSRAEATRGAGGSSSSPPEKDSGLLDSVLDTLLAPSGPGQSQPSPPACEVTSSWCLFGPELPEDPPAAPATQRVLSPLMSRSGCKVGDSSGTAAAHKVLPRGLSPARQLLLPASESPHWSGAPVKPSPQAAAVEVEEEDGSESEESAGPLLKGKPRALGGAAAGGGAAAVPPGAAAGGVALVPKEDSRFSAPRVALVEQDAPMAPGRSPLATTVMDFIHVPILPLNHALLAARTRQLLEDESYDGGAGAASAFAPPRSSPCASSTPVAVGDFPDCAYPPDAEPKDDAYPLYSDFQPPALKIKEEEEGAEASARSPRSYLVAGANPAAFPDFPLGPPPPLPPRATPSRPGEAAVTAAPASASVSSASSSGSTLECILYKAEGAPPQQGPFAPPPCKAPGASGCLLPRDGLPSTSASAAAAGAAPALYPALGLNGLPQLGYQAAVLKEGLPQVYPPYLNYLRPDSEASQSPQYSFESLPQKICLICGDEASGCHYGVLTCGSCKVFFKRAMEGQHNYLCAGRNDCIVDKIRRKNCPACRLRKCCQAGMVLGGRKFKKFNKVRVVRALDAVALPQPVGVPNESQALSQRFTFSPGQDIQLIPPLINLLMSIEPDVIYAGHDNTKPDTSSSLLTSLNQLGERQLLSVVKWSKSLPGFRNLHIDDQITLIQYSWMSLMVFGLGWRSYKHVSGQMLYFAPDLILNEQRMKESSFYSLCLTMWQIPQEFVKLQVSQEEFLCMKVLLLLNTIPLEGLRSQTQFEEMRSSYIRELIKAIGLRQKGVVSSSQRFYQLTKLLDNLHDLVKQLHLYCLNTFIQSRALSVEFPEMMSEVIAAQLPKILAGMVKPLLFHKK
Estrogen receptor (Homo sapiens), sequence (P03372 whole entry, looked up): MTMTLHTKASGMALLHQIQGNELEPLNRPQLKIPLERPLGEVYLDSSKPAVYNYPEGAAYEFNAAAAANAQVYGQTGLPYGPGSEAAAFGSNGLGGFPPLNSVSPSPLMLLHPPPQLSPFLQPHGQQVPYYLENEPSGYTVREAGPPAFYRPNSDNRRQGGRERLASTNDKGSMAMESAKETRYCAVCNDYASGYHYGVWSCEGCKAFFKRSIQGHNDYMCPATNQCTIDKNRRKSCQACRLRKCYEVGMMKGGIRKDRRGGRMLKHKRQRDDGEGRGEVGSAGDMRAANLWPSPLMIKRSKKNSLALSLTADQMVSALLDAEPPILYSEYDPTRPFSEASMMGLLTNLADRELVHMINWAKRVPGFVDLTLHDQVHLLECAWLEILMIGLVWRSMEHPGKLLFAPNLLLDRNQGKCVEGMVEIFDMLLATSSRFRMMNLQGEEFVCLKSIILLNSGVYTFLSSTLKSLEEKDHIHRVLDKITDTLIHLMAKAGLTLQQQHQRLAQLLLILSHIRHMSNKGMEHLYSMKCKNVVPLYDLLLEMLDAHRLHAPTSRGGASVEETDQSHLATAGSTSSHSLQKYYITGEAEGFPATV
Thyrotropin-releasing hormone receptor (Homo sapiens), sequence (P34981 whole entry, looked up): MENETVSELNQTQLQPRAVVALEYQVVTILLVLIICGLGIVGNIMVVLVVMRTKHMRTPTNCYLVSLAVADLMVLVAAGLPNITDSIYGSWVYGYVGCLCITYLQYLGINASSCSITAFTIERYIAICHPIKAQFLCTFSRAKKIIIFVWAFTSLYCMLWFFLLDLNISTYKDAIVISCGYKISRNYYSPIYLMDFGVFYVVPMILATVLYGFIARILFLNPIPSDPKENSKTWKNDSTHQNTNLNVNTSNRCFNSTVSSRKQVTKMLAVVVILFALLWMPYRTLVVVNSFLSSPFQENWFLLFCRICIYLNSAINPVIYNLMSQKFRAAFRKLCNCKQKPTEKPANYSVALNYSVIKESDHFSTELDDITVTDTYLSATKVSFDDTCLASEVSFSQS
Androgen receptor (Homo sapiens), sequence (P10275 whole entry, looked up): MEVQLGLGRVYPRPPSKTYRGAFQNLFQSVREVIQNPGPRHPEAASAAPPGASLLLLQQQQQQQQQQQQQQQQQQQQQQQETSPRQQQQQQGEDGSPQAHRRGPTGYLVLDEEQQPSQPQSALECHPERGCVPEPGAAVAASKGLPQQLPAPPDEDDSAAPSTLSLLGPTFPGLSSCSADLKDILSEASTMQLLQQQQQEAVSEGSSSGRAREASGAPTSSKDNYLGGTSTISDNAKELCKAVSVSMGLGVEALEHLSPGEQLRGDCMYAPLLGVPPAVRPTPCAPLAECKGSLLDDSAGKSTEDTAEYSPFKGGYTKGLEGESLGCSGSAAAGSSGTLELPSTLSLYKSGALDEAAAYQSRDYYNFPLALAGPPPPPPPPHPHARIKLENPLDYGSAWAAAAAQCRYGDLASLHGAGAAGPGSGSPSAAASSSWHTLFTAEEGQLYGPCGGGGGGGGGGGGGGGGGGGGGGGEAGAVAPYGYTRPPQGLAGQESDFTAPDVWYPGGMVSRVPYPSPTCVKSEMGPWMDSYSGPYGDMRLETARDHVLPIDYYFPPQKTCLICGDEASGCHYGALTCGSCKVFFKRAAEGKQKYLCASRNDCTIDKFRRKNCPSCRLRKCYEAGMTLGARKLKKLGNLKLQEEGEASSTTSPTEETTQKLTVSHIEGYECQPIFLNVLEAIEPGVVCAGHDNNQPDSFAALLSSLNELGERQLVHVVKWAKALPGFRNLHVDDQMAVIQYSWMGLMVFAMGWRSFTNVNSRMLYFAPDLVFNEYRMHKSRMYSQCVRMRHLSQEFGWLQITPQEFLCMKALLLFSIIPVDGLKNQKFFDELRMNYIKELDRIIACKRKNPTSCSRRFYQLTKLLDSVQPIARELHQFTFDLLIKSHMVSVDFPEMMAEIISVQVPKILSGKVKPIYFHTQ
Estrogen receptor beta (Homo sapiens), sequence (Q92731 whole entry, looked up): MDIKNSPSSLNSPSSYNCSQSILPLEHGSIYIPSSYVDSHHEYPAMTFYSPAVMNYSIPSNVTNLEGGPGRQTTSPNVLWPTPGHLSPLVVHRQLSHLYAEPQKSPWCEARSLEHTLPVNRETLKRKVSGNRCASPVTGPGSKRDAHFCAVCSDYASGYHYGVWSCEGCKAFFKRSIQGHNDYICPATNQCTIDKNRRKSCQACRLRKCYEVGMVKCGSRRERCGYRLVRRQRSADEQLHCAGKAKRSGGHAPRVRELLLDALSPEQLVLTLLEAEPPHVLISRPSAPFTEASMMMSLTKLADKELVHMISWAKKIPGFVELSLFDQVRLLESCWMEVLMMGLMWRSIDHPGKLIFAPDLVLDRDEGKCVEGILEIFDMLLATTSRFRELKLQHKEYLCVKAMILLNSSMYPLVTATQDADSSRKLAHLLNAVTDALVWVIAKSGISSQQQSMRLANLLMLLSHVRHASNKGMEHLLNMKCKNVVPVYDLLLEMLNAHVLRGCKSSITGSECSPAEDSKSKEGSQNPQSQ

In the case of `CC[N+]1(CCOC(=O)C(O)(c2ccccc2)c2ccccc2)CCCCC1`, the Potency entry in [1], in [2], in [3], in assay [4], in assay [5] and in assay [7] was “inactive” each time. The Potency result in assay [8], in assay [9], in [10], in [11], in [12] and in assay [13] was “inactive” throughout. For the same compound, the compound was classed as inactive in assay [6] and in [14].

With `CC(C)C1(C)N=C(c2ncccc2C(=O)O)NC1=O` (stereo not drawn), the Potency result in [1], in assay [2], in assay [3], in assay [4], in assay [5] and in [7] was “inactive” throughout. The Potency result in [8], in assay [15], in [11], in assay [12], in assay [13] and in assay [16] was “inactive” in each case. In addition, the call in assay [6] and in [17] was inactive.

Turning to `NNCCO`, the Potency entry in [1], in [18], in assay [2], in [3], in assay [4] and in assay [5] was “inactive” each time. Further, the Potency entry in assay [7], in assay [8], in [10], in assay [11], in assay [12] and in assay [13] was “inactive” throughout. Besides, the compound was called inactive in [6] and in [14].

With `FC(Cl)(Cl)C(F)(Cl)Cl`, the Potency result in assay [1], in assay [2], in [3], in [4], in assay [5] and in assay [7] was “inactive” throughout. The Potency entry in assay [8], in assay [15], in assay [10], in assay [11], in assay [12] and in [13] was “inactive” throughout. Also, the result in assay [6] and in [14] was inactive.

As for `O=C(O)CCCOc1ccc(Cl)cc1Cl`, the Potency result is “inactive and 44 µM (active)” in [1]; “inactive and 55.4 µM (active)” in assay [19]. The Potency result in assay [2], in assay [3], in assay [4], in assay [8], in [12] and in [13] was “inactive” in each case.

On to `CC(C)OC(=O)Cc1ccccc1`, for which the Potency result in assay [1], in [2], in [3], in assay [4], in [5] and in assay [7] was “inactive” in each case. For the same compound, the Potency entry in assay [8], in [15], in assay [9], in [10], in assay [11] and in assay [12] was “inactive” in each case. The Potency result in [13] and in [16] was “inactive” in each case. Moreover, the compound was called inactive in assay [6], in assay [14] and in assay [17].

Turning to `CC(Cc1ccccc1)NCc1ccccc1Cl` (stereo not drawn), the Potency result in assay [1], in assay [2], in [3], in assay [4], in assay [5] and in assay [7] was “inactive” each time. For the same compound, the Potency entry in assay [8], in assay [15], in assay [9], in [10], in assay [11] and in [12] was “inactive” in each case. The Potency result in assay [13] and in assay [16] was “inactive” throughout. Further, the compound was classed as inactive in assay [6], in assay [14] and in assay [17].

Source of the values: PubChem BioAssay (Tox21).
